Records with an inconclusive call do not appear. The source made the active and inactive calls. How the source made its calls: active means hit-call score of the fitted dose curve at least 0.9, where 1 is the maximum; inconclusive means response in the unintended direction; inactive means score below 0.9.
assay: Tanguay_ZF_120hpf_CFIN_legacy: (Legacy) Oregon State University Tanguay Lab 120 Hour Post-fertilization zebrafish Assay for Caudal Fin Malformation (AID 2283649)
Description: Tanguay_ZF_120hpf_legacy is a whole embryo, multiplexed endpoint assay using zebrafish larvae exposed for 120 hours post fertilization on a 96-well plate.Tanguay_ZF_120hpf_CFIN_legacy is one of one assay component(s) measured or calculated from the Tanguay_ZF_120hpf_legacy assay. It is designed to make measurements of zebrafish development as detected with brightfield microscopy of developing zebrafish embryos.Data from the assay component Tanguay_ZF_120hpf_CFIN_legacy was analyzed into 1 assay endpoints. This assay endpoint, Tanguay_ZF_120hpf_CFIN_legacy, was analyzed in the positive analysis fitting direction relative to DMSO as the negative control and baseline of activity. Using a type of morphology reporter, gain-of-signal activity can be used to understand changes in developmentals as they relate to the whole embryo. To generalize the intended target to other relatable targets, this assay endpoint is annotated to the zebrafish development intended target family, where the subfamily is caudal fin morphogenesis.
Zebrafish husbandry: Tropical 5D wild-type adult zebrafish were housed in at an approximate density of 1000 per 100 gallon tank at the Sinnhuber Aquatic Research Laboratory, Oregon State University, Corvallis, OR. Each tank was kept at standard laboratory conditions of 28C on a 14-h light/10-h dark photoperiod in fish water consisting of reverse osmosis water supplemented with a commercially available salt (Instant Ocean). Spawning funnels were placed into the tanks the night prior, and embryos were collected and staged. To increase bioavailability, the chorion was enzymatically removed using pronase (63.6mg/ml, >/= 3.5U/mg, Sigma-Aldrich: P5147) at 4 hours post fertilization (hpf) using a custom automated dechorionator.Chemical exposures: Six hpf dechorionated embryos were placed 1 embryo per well in a 96-well plate prefilled with 90 ul of EM using automated embryo placement systems (AEPS). Ten microliters of each row of dilution plate 2 was added to 2 exposure plates. The final DMSO concentration used was 0.64% (vol/vol). Thirty-two embryos were also exposed to 5uM trimethyltin chloride (positive control). Plates were sealed to prevent evaporation and foil covered to reduce light exposure and kept in a 28C incubator. Embryos were statically exposed until 120 hpf. At 24 hpf, embryos were assessed for photomotor response using a custom photomotor response analysis tool (PRAT) and for developmental toxicity endpoints (MO24: mortality at 24 hpf, DP: developmental progression, SM: spontaneous movement, and NC: notochord distortion). At 120 hpf, locomotor activity was measured using Viewpoint Zebralab and assessed for 18 endpoints. Zebrafish acquisition and analysis program (ZAAP), a custom program designed to inventory, acquire, and manage zebrafish data, was used to collect developmental endpoints as either present or absent (i.e., binary responses were recorded). If mortality occurred for an embryo (at either 24 or 120 hpf), the non-mortality endpoints were not measured.

For c1ccc(C(O[C@@H]2CCCN(CCc3ccc4c(c3)OCO4)C2)c2ccccc2)cc1, which AC50 is on record?
Its AC50 is 37.2 µM (active).

With c1ccc2cc3ccccc3cc2c1 as the molecule, how does the outcome read?
The outcome was “inactive”.

Which outcome does the source give for CCCc1ccccc1 here?
Its outcome is “inactive”.

For NC(=O)N1c2ccccc2C=Cc2ccccc21, which outcome is on record?
Its outcome is “inactive”.

With CCn1nc(C)c2c1C(=O)NCC(c1ccc(O)cc1)=N2 as the molecule, how does the outcome read?
The outcome was “inactive”.

Which outcome does the source give for Cn1cc[nH]c1=S here?
The outcome was “inactive”.

With OC(Cn1cncn1)(Cn1cncn1)c1ccc(F)cc1F as the molecule, how does the outcome read?
Its outcome is “inactive”.

With CNC(C)=O as the molecule, how does the outcome read?
The outcome was “inactive”.

With O=C(O)c1ccc2c(c1)nc(C(=O)NC1CCN(C3CC3)CC1)n2Cc1cc(-c2ccc(Cl)s2)on1 as the molecule, how does the outcome read?
Its outcome is “inactive”.

With CCCCCCCCCCCCCCO as the molecule, how does the outcome read?
Its outcome is “inactive”.

With Cc1ccc(S(=O)(=O)NC(=O)NN2CCCCCC2)cc1 as the molecule, how does the outcome read?
Its outcome is “inactive”.

For CCCCCCCCCC, which outcome is on record?
The outcome was “inactive”.

Which outcome does the source give for CCCCCCCC1CCC(=O)O1 (stereo not given) here?
Its outcome is “inactive”.

Which outcome does the source give for CCCCCCCCN(C)C here?
Its outcome is “inactive”.

Which outcome does the source give for NC(=O)NN=Cc1ccc([N+](=O)[O-])o1 here?
Its outcome is “inactive”.

With OCCOCCOCCO as the molecule, how does the outcome read?
Its outcome is “inactive”.

Which outcome does the source give for CC[C@H](C)C(=O)O[C@H]1C[C@H](O)C=C2C=C[C@H](C)[C@H](CC[C@@H](O)C[C@@H](O)CC(=O)O)[C@H]21 here?
Its outcome is “inactive”.

With CCc1ccc(O)c(C(C)(C)C)c1 as the molecule, how does the outcome read?
The outcome was “inactive”.

With COc1cc2c(c(OC)c1OC)-c1ccc(OC)c(=O)cc1[C@@H](NC(C)=O)CC2 as the molecule, how does the outcome read?
The outcome was “inactive”.

For C=CCc1cc(S(=O)(=O)c2ccc(O)c(CC=C)c2)ccc1O, which outcome is on record?
The outcome was “inactive”.

With CCCOc1ccc(S(=O)(=O)N2CCN(CC)CC2)cc1-c1nc2c(CC)n(Cc3ccccn3)nc2c(=O)[nH]1 as the molecule, how does the outcome read?
Its outcome is “inactive”.

Which outcome does the source give for CCc1cccc(CC)c1N here?
Its outcome is “inactive”.

Which outcome does the source give for O=C(O)c1cccc(C[C@@H]2COc3ccc(OCc4nc5cc(F)ccc5s4)cc3[C@@H]2O)c1 here?
Its outcome is “inactive”.

Which outcome does the source give for CCOC(N)=O here?
Its outcome is “inactive”.

Which outcome does the source give for O=S1(=O)CCCO1 here?
Its outcome is “inactive”.

Which outcome does the source give for Nc1ccn([C@@H]2O[C@H](CO)[C@@H](O)[C@@H]2O)c(=O)n1 here?
The outcome was “inactive”.

With CC(C)C(=O)Nc1ccc([N+](=O)[O-])c(C(F)(F)F)c1 as the molecule, how does the outcome read?
Its outcome is “inactive”.

With CCCCN1C(=O)[C@@H]([C@H](O)C2CCCCC2)NC(=O)C12CCN(Cc1ccc(Oc3ccc(C(=O)O)cc3)cc1)CC2 as the molecule, how does the outcome read?
Its outcome is “inactive”.

Which outcome does the source give for CCOc1ccc2[nH]cc(C(=O)NCc3ccccc3)c(=O)c2n1 here?
Its outcome is “inactive”.

For COCc1nnc(-c2ccc[n+]([O-])c2)n1-c1c(Cl)c(Cl)cc2[nH]c(=O)c(=O)[nH]c12, which outcome is on record?
The outcome was “inactive”.

For CC(C)CCCCCCOC(=O)C1CCCCC1C(=O)OCCCCCCC(C)C (stereo not given), which outcome is on record?
The outcome was “inactive”.

For OCCNCCO, which outcome is on record?
The outcome was “inactive”.

For CCCCCCOC(=O)CC(CC(=O)OCCCCCC)(OC(=O)CCC)C(=O)OCCCCCC, which outcome is on record?
The outcome was “inactive”.

For CCCCCOC(C)=O, which outcome is on record?
The outcome was “inactive”.

Which outcome does the source give for C[C@]12C=CC(=O)C=C1CC[C@H]1[C@@H]3C[C@@H](O)[C@](O)(C(=O)CO)[C@@]3(C)C[C@H](O)[C@@]12F here?
The outcome was “inactive”.

For c1ccc2ncccc2c1, which outcome is on record?
The outcome was “inactive”.

For CC1(C)C(=O)N(Cl)C(=O)N1Cl, which outcome is on record?
Its outcome is “inactive”.

With OCc1ccccc1 as the molecule, how does the outcome read?
Its outcome is “inactive”.

For O=c1[nH]cnc2c1ncn2[C@H]1CC[C@@H](CO)O1, which outcome is on record?
The outcome was “inactive”.

For CCCCOC(=O)c1ccccc1, which outcome is on record?
Its outcome is “inactive”.

Source: PubChem BioAssay (EPA / NIEHS)
